# Test results from the OligoGym collection.
# Biological target: NOL7
# Assay: pooled miR-30 sensor sort-seq; sequence = guide strand
# Conditions: shRNA
# Also: reference of the scale not given here.
row,Sequence,sensor-assay potency score (higher = more potent)
1,TTGTACTTTAACTTTCTTGGAG,-0.0182
2,TCGATGAACAGCTCCTCGCGTC,-0.7
3,TTTCTGACCATCCACCGTCTTT,-1.02
4,TTCGATGAACAGCTCCTCGCGT,-0.6
5,TTTTTGTACTTTAACTTTCTTG,-0.529
6,AACTTATTTACAGTAGTCCTGT,-0.21

# Biological target: NOLC1
# Assay: as above
# Conditions: shRNA
row,Sequence,sensor-assay potency score (higher = more potent)
1,TAACTTTCGCTCTGGGACCTTG,-0.857
2,TTAGGTACAGTCTTCTTGGGGG,0.125
3,TTTAGTCTGAGCTTTAACTGTC,0.463
4,TTGCTTTAGAGACTACTGCCTT,-0.589
5,TTGCCTGTAACTTTCGCTCTGG,0.151
6,TTAGCTTTCTTAGCCACTGGTC,-0.169
7,TTGACCTGGACAGAGATTGAGC,-0.52
8,TTTGGTGAACTTCAAAACCTGA,-0.529
9,TTTAGGTACAGTCTTCTTGGGG,-0.268
10,TTGCTTTTTAGGTACAGTCTTC,-0.681

# Biological target: NOMO3
# Assay: as above
# Conditions: shRNA
row,Sequence,sensor-assay potency score (higher = more potent)
1,TATCTGACCACAGACACTGAAC,-1.06
2,TAACTCATCTACCATCTCCTGC,-0.337
3,TGGAACACCATCTCCTTCGGGT,-0.53
4,TAGAACGCTTGCTCAAACCGGT,0.161
5,TTGGTGTACAGCTTTATCTCGA,0.0866
6,TTATTCATCTGCTTGACGGTGT,0.998
7,TAACAGTGATTTTCTCTCCAGA,-0.602
8,TTGTCTCTTTGCATCTTCTGGG,-0.0196
9,TTTGGTGCAATTTTGATGGTGA,0.652
10,TATGATGTTTACATCATCGATG,-0.855
11,TTGATCTCCACGTCCGACTTGA,0.49
12,TTCACCTTCCTCATTGCCGTTT,-0.31
13,TTATTTTGTATTTTCCAGGGAG,0.546
14,TAAAGCTTGACCCATAACGTAG,-0.74
15,TGTTGCAACAATGTCAGCCAGC,-0.925
16,TTGTCTTCTGTTTCTTGGCTTG,-0.491

# Biological target: NOTCH4
# Assay: as above
# Conditions: shRNA
row,Sequence,sensor-assay potency score (higher = more potent)
1,TTGGTGAGCGACGTCCGCCGGC,-0.551
2,TATATAGGAAAGAACATCTTAC,0.0056
3,TTGGCTGAACAGAAGTCCCGAA,-0.0674
4,TTAGGGTTCTTAAATAGCGATA,-1.36
5,TTGGGACTGACAAGCATCGAGT,-0.743
6,ATATATAGGAAAGAACATCTTA,-0.0997
7,TTCTTGGTTCCAACTTAGGGGT,-0.898
8,TAGGGGTACACCATGTCCCTGC,0.0292
